Inconclusive results are not listed. Calls follow the shape of the dose curve; as a rule, active = well fitted curve in the direction sought with a large enough effect; inconclusive = small, poorly fitted or top-dose-only effect, or effect the other way, or another doubt; inactive = no such curve, though single readings can be large or run the other way.
These compounds were tested against Pyruvate kinase PKLR (Homo sapiens) (UniProt P30613) (assay: Secondary LDH Assay for Activators of Human Liver Pyruvate Kinase: for Probe SAR). Conditions: purified hPK-L, LDH-coupled NADH fluorescence kinetic; series mostly up to 58.2 µM; activity change, positive = activation: at the top concentration.
Chain of Pyruvate kinase PKLR (Homo sapiens) (P30613 whole entry, looked up): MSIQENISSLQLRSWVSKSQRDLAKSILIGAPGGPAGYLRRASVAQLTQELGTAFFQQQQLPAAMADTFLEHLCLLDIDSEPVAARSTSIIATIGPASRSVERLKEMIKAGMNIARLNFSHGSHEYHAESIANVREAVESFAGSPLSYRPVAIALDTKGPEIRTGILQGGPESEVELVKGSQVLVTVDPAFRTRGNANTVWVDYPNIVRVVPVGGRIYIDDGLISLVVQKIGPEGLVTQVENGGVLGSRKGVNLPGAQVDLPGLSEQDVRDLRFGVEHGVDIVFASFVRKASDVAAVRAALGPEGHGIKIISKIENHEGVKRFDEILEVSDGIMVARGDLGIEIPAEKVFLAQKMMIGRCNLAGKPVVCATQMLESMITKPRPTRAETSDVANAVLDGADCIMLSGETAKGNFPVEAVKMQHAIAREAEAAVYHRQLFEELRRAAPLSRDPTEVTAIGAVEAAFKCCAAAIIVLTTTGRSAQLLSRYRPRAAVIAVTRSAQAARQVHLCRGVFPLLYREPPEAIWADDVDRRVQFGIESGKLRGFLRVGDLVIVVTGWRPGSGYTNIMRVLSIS
Source text: NIH Chemical Genomics Center [NCGC]
Matthew G. Vander Heiden, M.D., Ph.D. [Harvard Medical School, 77 Avenue Louis Pasteur, Boston, MA 02115]
Human pyruvate kinase liver (hPK-L)enzyme was supplied as a highly purified (>95% pure) preparation from Harvard Medical School and a secondary assay was used to evaluate compounds. This assay couples the formation of pyruvate from hPK-R using lactate dehydrogenase (LDH) and NADH. The depletion of NADH is followed in a fluorescent-based kinetic assay that follows the formation of pyruvate to lactate, as catalyzed LDH. Pyruvate kinase substrates, PEP and ADP, were present in the assay at 0.1 mM and 4 mM respectively. In this kinetic assay initial rates were determined by following the fluorescence of NADH depletion.
NCGC Assay Protocol Summary:
Three uL of substrate mix (final concentration, 50 mM Tris-Cl pH 8.0, 200 mM KCl, 15 mM MgCl2, 0.1 mM PEP, 4.0 mM ADP, and 0.2 mM NADH) was dispensed into black-solid 1536 well plates. 23 nL of compounds were delivered by a pin tool and 1 uL of enzyme mix (final concentrations, 10 nM hPK-L and 1 uM of LDH) was added. Plates were immediately placed in ViewLux (Perkin Elmer) and NADH fluorescence was determined at 30 second exposure intervals for between 3 and 6 minutes. Data were normalized to the uninhibited and EC100 activation using known activators such as fructose-bis-phosphate.
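Also: 0% = uninhibited enzyme rate and 100% = full activation by fructose bisphosphate.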

Activity change, positive = activation, inactive:
O=C1c2ccccc2C(=O)N1c1cccc2ccncc12 -12.7%
Nc1cc(S(=O)(=O)N2CCN(S(=O)(=O)c3ccc4c(c3)OCCO4)CC2)ccn1 -4.84%
Cc1ccc(NS(=O)(=O)c2cc3c(cc2-c2ccco2)NC(=O)CO3)cc1C 20.6%
Cc1cccc(NS(=O)(=O)c2ccc3c(c2)CCC(=O)N3)c1 14.6%
Cc1ccc(NS(=O)(=O)c2cc3c(cc2C)NC(=O)CO3)cc1C 10.9%
Cc1ccc(NS(=O)(=O)c2ccc(-c3ccccc3)cc2)cc1C -15.4%
O=C1CCc2cc([S+](=O)([O-])Nc3ccc(N[S+](=O)([O-])c4ccc5c(c4)CCC(=O)N5)cc3)ccc2N1 -16.4%
Cc1ccc(NS(=O)(=O)c2cccc(F)c2)cc1C 0.953%
O=C1NS(=O)(=O)c2ccccc21 -2.32%
Cc1ccc(NS(=O)(=O)c2ccc3c(c2)CC(=O)N3)cc1C 1.96%
O=C1CCc2cc(S(=O)(=O)Nc3cccc4ccccc34)ccc2N1 7.23%
Cc1ccc(NS(=O)(=O)c2cc3c(cc2N2CCCCC2)NC(=O)CC3)cc1C -20.5%
O=C1CCc2cc(S(=O)(=O)Nc3ccccn3)ccc2N1 -13.7%
O=C1CCc2cc(S(=O)(=O)Nc3ccc4ccccc4c3)ccc2N1 7.52%
Cc1ccc(NS(=O)(=O)c2cccc(Cl)c2)cc1C -8.62%
Cc1ccc(NS(=O)(=O)c2cc3c(cc2Br)NC(=O)CO3)cc1C -0.908%
Cc1ccc(NS(=O)(=O)c2ccc3c(c2)CCC(=O)N3)cc1 10.1%
Cc1ccc(NS(=O)(=O)c2ccc3c(c2)n(C)c(=O)n3C)cc1C -11%
O=C1c2ccccc2C(=O)N1Cc1cccnc1 0.301%
O=C1c2ccccc2C(=O)N1c1ccccc1O -5.86%
O=S1(=O)N=C(Oc2ccccc2Cl)c2ccccc21 14.9%
Cc1ccc(NS(=O)(=O)c2cc3c(cc2N(C)C)CCC(=O)N3)cc1C -5.29%
Cc1ccc(NS(=O)(=O)c2ccc3c(c2)CCCC(=O)N3)cc1C -1.35%
O=C1CCc2cc(S(=O)(=O)Nc3cccc(F)c3)ccc2N1 -11.8%
CC(=O)N1CCc2cc(S(=O)(=O)Nc3ccc(C)c(C)c3)ccc21 -14%
O=C1c2ccccc2C(=O)N1c1ccc(O)cc1 -7.6%
O=C1c2ccccc2C(=O)N1c1ccc2ccccc2n1 -17.1%
O=C1CCc2cc(S(=O)(=O)Nc3cccc(B(O)O)c3)ccc2N1 -15.6%
Cc1ccc(NS(=O)(=O)c2ccc3c(c2)NC(=O)CO3)cc1C 10.8%
CN(C)c1cccc(S(=O)(=O)N2CCN(S(=O)(=O)c3ccc4c(c3)OCCO4)CC2)c1 -8.27%
Cc1c(Cl)cccc1NS(=O)(=O)c1cc2c(cc1F)NC(=O)CC2 2.22%
O=C1CCc2cc(S(=O)(=O)Nc3cccc(Oc4ccccc4)c3)ccc2N1 -17.2%
Cn1c2cc(S(C)=O)sc2c2cnn(Cc3cccc(O)c3)c(=O)c21 (stereo not given) 13.1%
O=C1c2ccccc2C(=O)N1c1nccs1 6.12%
CC(=O)N1CCCc2cc(S(=O)(=O)Nc3ccc(C)c(C)c3)ccc21 -4.77%
O=C1CCc2cc(S(=O)(=O)Nc3ccccc3F)ccc2N1 -1.77%
Cc1ccc2nc(-c3cccs3)c(Nc3ccccc3)n2c1 -18.5%
Cc1ccc(NS(=O)(=O)c2ccc3c(c2)CCN(C(=O)C(F)(F)F)C3)cc1C -14.6%
Cc1ccc2nc(-c3ccc(C)o3)c(Nc3ccc4c(c3)OCO4)n2c1 4.65%
Cc1ccc(NC(=O)c2ccc3c(c2)CCC(=O)N3)cc1C -8.05%
